The source of these data is PubChem BioAssay (NCI).

Among the test systems are SK-MEL-2 melanoma; EKVX NSCLC; SN12C renal; UO-31 renal; TK-10 renal; ACHN renal; A498 renal; CCRF-CEM leukemia; MOLT-4 leukemia; SR leukemia.
Assay in all cases: NCI-60 one-dose screen, 48 h (100 = growth as untreated, 0 = no growth, -100 = all killed)
Conditions in all cases: 10 µM unless noted

This is part of a sample that, as a whole, favours compounds with a hit. Of some 83,000 tested, about 20% had one in any assay.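 96-well plates, one dose, 48 hours. Percent growth reported; active if below 10.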 Values without a mark were called inactive. Active and inactive are the calls of the source.

On to `CN1CCN(CC#CCOC(=O)CNC(=O)[C@]23CCC(C)(C)C[C@H]2C2=CC[C@@H]4[C@@]5(C)CC[C@H](O)C(C)(C)[C@@H]5CC[C@@]4(C)[C@]2(C)CC3)CC1`, for which the growth is 95.4% in the assay with SK-MEL-2 melanoma; 89.1% in the assay with EKVX NSCLC; 82.2% in the assay on SN12C renal; 63% with UO-31 renal; 109% with TK-10 renal; 92.5% with ACHN renal. Besides, the growth in the assay with A498 renal is 69.4%; in the assay on CCRF-CEM leukemia it was 85.6%; in the assay on MOLT-4 leukemia, 70.7%; with SR leukemia, 7.96% (active).
For `CC(C)C[C@H](C(=O)O)N(C)C(=O)[C@@H]1CCCN1C(=O)[C@H](C)OC(=O)[C@H](CCC(N)=O)NC(=O)[C@@H]1CCC(=O)N1`, the growth was 110% in the assay on SK-MEL-2 melanoma; 94.1% in the assay on EKVX NSCLC; 97.1% in the assay on SN12C renal; 88.3% with UO-31 renal; 105% with TK-10 renal; 106% with ACHN renal. Also, the growth was 107% with A498 renal, 102% in the assay on CCRF-CEM leukemia, 111% in the assay on MOLT-4 leukemia and 94.4% with SR leukemia.
In the case of `C=C(C)[C@@H]1CC[C@]2(C(=O)OCCOCCOCC[P+](c3ccccc3)(c3ccccc3)c3ccccc3)CC[C@]3(C)[C@H](CC[C@@H]4[C@@]5(C)CC[C@H](OC(C)=O)C(C)(C)[C@@H]5CC[C@]43C)[C@@H]12`, the growth with SK-MEL-2 melanoma is -75.6% (active); in the assay on EKVX NSCLC, -74.8% (active); with SN12C renal it was -89.9% (active); in the assay on UO-31 renal it was -95.1% (active); in the assay on TK-10 renal it was -87.1% (active); in the assay with ACHN renal, -96.7% (active). The growth with A498 renal was -94% (active); in the assay on CCRF-CEM leukemia, -41% (active); with MOLT-4 leukemia it was -77.9% (active); in the assay on SR leukemia, -49.2% (active).
Take `CC1=C(CCCOC(=O)NCCCl)C2=C(C)C3(CC3)[C@@](C)(O)C(=O)C2=C1`: the growth with SK-MEL-2 melanoma is 14.5%; with EKVX NSCLC, 54.3%; in the assay on SN12C renal, 45.7%; in the assay with UO-31 renal, -42.1% (active); with TK-10 renal it was 9.96% (active); in the assay on ACHN renal it was 5.75% (active). Besides, the growth is -9.87% (active) in the assay on A498 renal, 79.9% in the assay on CCRF-CEM leukemia, 70.4% in the assay with MOLT-4 leukemia and 82.9% with SR leukemia.
In the case of `COc1ccccc1C(=O)/C=C/c1cc2cccc(OC)c2[nH]c1=O`, the growth was 20% in the assay on SK-MEL-2 melanoma; 7.34% (active) in the assay on EKVX NSCLC; -0.142% (active) in the assay with SN12C renal; -48.6% (active) in the assay with UO-31 renal; 3.12% (active) in the assay with TK-10 renal; 4% (active) in the assay on ACHN renal. For the same molecule, the growth in the assay on A498 renal is -15% (active); in the assay with CCRF-CEM leukemia, -4.86% (active); in the assay with MOLT-4 leukemia, 7.38% (active); in the assay on SR leukemia it was -1.87% (active).
For the molecule `COc1ccc(C2N(c3cc(OC)c(OC)c(OC)c3)C(=O)C2(F)F)cc1F` (stereo not given), the growth in the assay on SK-MEL-2 melanoma was 84.6%; in the assay on EKVX NSCLC, 77.7%; with SN12C renal, 54.9%; with UO-31 renal it was 53.5%; in the assay with TK-10 renal it was 106%; with ACHN renal, 60.8%. For the same molecule, the growth in the assay with A498 renal is 97.8%; with CCRF-CEM leukemia, 13%; with MOLT-4 leukemia it was 18.7%; with SR leukemia, 18.7%.
As for `O=C(/C(=C/c1ccc([N+](=O)[O-])cc1)SCc1ccc(F)cc1)c1ccc(Cl)cc1`, the growth in the assay with SK-MEL-2 melanoma was 88.5%; in the assay on EKVX NSCLC it was 57.7%; in the assay on SN12C renal, 56%; with UO-31 renal, 44.8%; with TK-10 renal, 97.2%; in the assay on ACHN renal it was 60.7%. Besides, the growth is 70.9% in the assay on A498 renal, 6.19% (active) with CCRF-CEM leukemia, 7.7% (active) in the assay on MOLT-4 leukemia and 0.0981% (active) in the assay with SR leukemia.
Turning to `O=C(Nc1ccc(S(=O)(=O)NC2CCCCCC2)cc1)C(c1ccccc1)S(=O)(=O)c1ccc(F)cc1` (stereo not given), the growth is -22.9% (active) with SK-MEL-2 melanoma; 5.65% (active) with EKVX NSCLC; 12.6% in the assay on SN12C renal; -44.2% (active) in the assay on UO-31 renal; 6.92% (active) in the assay on TK-10 renal; 0.641% (active) in the assay on ACHN renal. In addition, the growth in the assay with A498 renal was -33.2% (active); with CCRF-CEM leukemia, 4.59% (active); with MOLT-4 leukemia it was 6.98% (active); in the assay on SR leukemia it was -0.97% (active).
As for `N#Cc1c(-c2ccc(F)cc2)c(C#N)c2c(C#N)c(N)nn2c1N`, the growth in the assay with SK-MEL-2 melanoma is 102%; in the assay with EKVX NSCLC, 96.8%; in the assay with SN12C renal, 104%; in the assay with UO-31 renal, 75.4%; with TK-10 renal it was 86.4%; in the assay with ACHN renal it was 95.7%. In addition, the growth is 93.7% with A498 renal, 104% in the assay with CCRF-CEM leukemia, 85.9% in the assay on MOLT-4 leukemia and 93.7% in the assay on SR leukemia.
As to `Cc1cc(NC(=O)CNc2nc(Oc3ccc(F)cc3)nc(-c3ccc(F)cc3)n2)ccc1Cl`, the growth is 103% in the assay on SK-MEL-2 melanoma; 98.6% in the assay with EKVX NSCLC; 100% in the assay with SN12C renal; 97% with UO-31 renal; 96.5% in the assay on TK-10 renal; 112% in the assay with ACHN renal. Besides, the growth with A498 renal is 89.3%; in the assay with CCRF-CEM leukemia, 95.3%; in the assay on MOLT-4 leukemia, 80.1%; in the assay on SR leukemia it was 85.2%.
As to `COc1ccc(C2C(c3ccccc3)C(=O)N2c2cc(OC)c(OC)c(OC)c2)cc1I` (stereo not given), the growth is 56.3% with SK-MEL-2 melanoma; 61.9% in the assay on EKVX NSCLC; 33% with SN12C renal; 18.7% in the assay on UO-31 renal; 75.1% in the assay on TK-10 renal; 26.5% in the assay with ACHN renal. The growth with A498 renal is -2.63% (active); in the assay on CCRF-CEM leukemia it was 7.6% (active); in the assay with MOLT-4 leukemia, 7.85% (active); in the assay with SR leukemia, 8.89% (active).
On to `CC(=O)ON1CCCC(P(=O)(OCOC(=O)C(C)(C)C)OCOC(=O)C(C)(C)C)C1=O` (stereo not given), for which the growth with SK-MEL-2 melanoma was 9.04% (active); in the assay on EKVX NSCLC, 9.78% (active); in the assay on SN12C renal, -1.1% (active); in the assay with UO-31 renal, -8.25% (active); in the assay with TK-10 renal, 1.68% (active); in the assay with ACHN renal it was 6.57% (active). Besides, the growth was -8.06% (active) with A498 renal, -7.6% (active) in the assay on CCRF-CEM leukemia, -25.4% (active) with MOLT-4 leukemia and -22.3% (active) in the assay on SR leukemia.
With `O=C(CN1N=C(c2ccc(F)cc2)CCC1=O)Nc1nc2ccccc2s1`, the growth was 92.7% with SK-MEL-2 melanoma; 24% in the assay with EKVX NSCLC; 40.2% in the assay with SN12C renal; -84% (active) with UO-31 renal; 95.3% in the assay on TK-10 renal; -23.6% (active) in the assay on ACHN renal. In addition, the growth with A498 renal is 97.8%; with CCRF-CEM leukemia, -72.1% (active); in the assay on MOLT-4 leukemia, 33.4%; in the assay on SR leukemia, -52.2% (active).
